High-throughput results (PubChem BioAssay)
An excerpt weighted towards active compounds, which were near 2.4% of everything screened.
TLR4-MyD88 BLA – inhibitors of human TLR4-MyD88 binding; O00206+Q99836; HeLa CL3-4 TLR4/MyD88 BLA complementation, FRET ratio; inhibition, % at 8.4 µM; 0.18% of 200,000 active; AID 861; in the data active = inhibition above about 25%
TMEM16A inh – inhibitors of mouse TMEM16A calcium-activated chloride channel; HEK293 TMEM16A/YFP iodide influx fluorescence, ionomycin; AID 588511; Q8BHY3; normalized B-score (activity score, 25-100; higher = stronger inhibition) at 10 µM; 1.2% of 310,000 active;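 active = ratio plate-corrected score three or more library SD toward inhibition, starting fluorescence score within five deviations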;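 also: score derived from kinetic fluorescence span divided by baseline fluorescence per well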
NOD2 RIPK2 PPI – NOD2-RIPK2 protein interaction inhibition; 0.38% of 360,000 active; inhibition, % at 4.98 µM; AID 624267; CHO BLA complementation NOD2-RIPK2, CCF4 ratio; O43353; in the data active = inhibition above about 21%
ANO1 activ – mouse TMEM16A channel activation, primary screen. HEK293 TMEM16A/YFP-H148Q/I152L, iodide quench fluorescence; active compounds read low. B-score at 10 µM. 0.3% of 340,000 active;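 active = fluorescence-ratio B-score plate-corrected deviation score at least 3 library SD below zero, with starting fluorescence score within 5 deviations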;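 also: channel opened by trigger with iodide after compound preincubation; score built on the fluorescence ratio of max minus min over baseline; more negative score means more quench and so TMEM16A activation or potentiation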
HTR2A ag – activates the mouse 5-HT2A serotonin receptor. activation, % at 7.6 µM. 0.66% of 360,000 active. P35363. CHO-K1 mHTR2A beta-arrestin complementation, luminescence; percent of 30 µM serotonin response;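 active = activation above a run cutoff, the mean activation of all tested compounds plus 3 SD, cut at about 14% in these data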
TLR9-MyD88 block – blocks human TLR9 binding to MyD88; Q9NR96+Q99836; CHO BLA complementation TLR9-MyD88, CCF4 FRET ratio; inhibition, % at 4.98 µM; 0.21% of 340,000 active;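 active = inhibition above the mean over all tested compounds plus 3 SD, cut at about 21% in these data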
MOR ag counter – counter-screen for mouse HTR2A agonists: human mu opioid receptor agonists. shares compounds with HTR2A ag. U2OS OPRM1 beta-arrestin PathHunter, luminescence; DMSO 0%, DAMGO 9.3 µM 100%. activation, % at 9.3 µM. 5.3% of 2,300 active. AID 624380;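 active = mean activation above the mean of DMSO-only wells plus 3 SD, cut at about 0.5% in these data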
Target sequence (P35372 whole entry, looked up): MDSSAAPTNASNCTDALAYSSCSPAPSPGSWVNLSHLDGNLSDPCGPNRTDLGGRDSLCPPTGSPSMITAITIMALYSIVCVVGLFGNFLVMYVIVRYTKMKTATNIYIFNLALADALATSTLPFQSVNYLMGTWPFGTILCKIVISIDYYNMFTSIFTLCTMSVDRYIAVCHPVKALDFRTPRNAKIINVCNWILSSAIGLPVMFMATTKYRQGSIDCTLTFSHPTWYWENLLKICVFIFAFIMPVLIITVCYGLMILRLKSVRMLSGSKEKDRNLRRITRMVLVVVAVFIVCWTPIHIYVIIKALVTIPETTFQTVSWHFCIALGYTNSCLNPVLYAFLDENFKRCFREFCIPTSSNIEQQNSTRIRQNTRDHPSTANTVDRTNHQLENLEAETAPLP
HTR2A ag conf – mouse HTR2A agonism confirmed; CHO-K1 PathHunter beta-arrestin recruitment, luminescence; DMSO 0%, 30 µM serotonin 100%; AID 624381; activation, % at 7.6 µM; 19% of 2,300 active; shares compounds with HTR2A ag;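 active = mean activation across triplicates above the hit threshold derived in the original primary screen, cut at about 15% in these data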
Numbers stand for hits; 0 = inactive; - = no result given.

SMILES | TLR4-MyD88 BLA | TMEM16A inh | NOD2 RIPK2 PPI | ANO1 activ | HTR2A ag | TLR9-MyD88 block | MOR ag counter | HTR2A ag conf
COc1ccccc1CN(C)C(=O)CN1CCN(C(=O)c2cccs2)CC1 | - | - | 0 | 0 | 17 | 0 | 0 | 27
CCOc1ccccc1NC(=O)Nc1cc(C(=O)O)ccc1C | 0 | 0 | 0 | 0 | 0 | 0 | - | -
CC1(C)c2[nH]c3ccccc3c2C[C@H]2C(=O)N(Cc3ccc(F)cc3)C(=O)N21 | - | 0 | 0 | 0 | 0 | 0 | - | -
O=C1C2CCCN2C(c2ccc(F)cc2)N1c1cccc(Cl)c1 (configuration not stated) | 0 | 0 | 0 | 0 | 17 | 0 | 0 | 0
CCn1nc(C)c(/C=N/NC(=O)Cn2nccc2C)c1C | 0 | 0 | 0 | 0 | 0 | 0 | - | -
COc1cccc(-c2nc(-c3cccc(C)c3)nc3cc(Cl)ccc23)c1 | - | - | 0 | - | 17.4 | - | 0 | 0
O=C(NCc1ccccc1Cl)C(=O)NCC1OCCN1S(=O)(=O)c1ccc(F)cc1 (configuration not stated) | - | 0 | 0 | 0 | 16 | 0 | 0 | 0
CCCn1c(SCC(=O)NCCc2ccc(Cl)cc2Cl)n[nH]c1=O | 0 | 0 | 0 | 0 | 16 | 0 | 0 | 0
COc1ccc(CC(=O)N[C@@H]2c3cc(OC)c(OC)cc3C[C@H]2O)cc1 | - | - | 0 | - | 18 | 0 | 0 | 0
CCCCc1ncc(CN2CCC(n3nccc3NC(=O)c3ccccc3OC)CC2)[nH]1 | - | 0 | 0 | 0 | 0 | 0 | - | -
CNc1ccc(/C=C2\CSc3ccccc3C2=O)cc1[N+](=O)[O-] | 0 | 0 | 0 | 0 | 0 | 0 | - | -
CC(C)(C)c1cc(-c2nc(N)nc(N)n2)c(O)c(C(C)(C)C)c1 | - | 0 | 0 | 0 | 0 | 0 | - | -
O=C(COc1ccc(Br)cc1)Nc1ccc(C(=O)Nc2ccccc2C(=O)O)cc1 | - | 0 | 0 | 0 | 18 | 0 | 0 | 0
O=C(CCS(=O)(=O)c1ccccc1Cl)NC1CCCCCC1 | - | - | 0 | 0 | 20.9 | 0 | 0 | 0
Cn1c(-c2ccc3c(c2)OCO3)c(C(=O)O)c(=O)c2ccccc21 | 0 | 0 | 0 | 0 | 0 | 0 | - | -
COc1ccc(NC(=O)C2CCN(c3nc(-c4ccc(OC)cc4)no3)CC2)cc1 | - | 0 | 0 | 0 | 17 | 0 | 0 | 0
Cc1cc(C)c2c(n1)nn1c(N3CCN(c4ccccc4)CC3)cc(C)nc21 | 0 | 0 | 0 | 0 | 0 | 0 | - | -
Cc1ccc(C(=O)Nc2cc(=O)n(C)c(=O)n2C)cc1C | 0 | 0 | 0 | 0 | 16 | 0 | 0 | 0
O=[N+]([O-])c1ccc(Cl)c(/C=N/n2c(COc3ccccc3)n[nH]c2=S)c1 | 0 | 0 | 0 | 0 | 0 | 0 | - | -
CSc1nc2nc(C)c(C/C=C/c3ccccc3)c(=O)n2[nH]1 | 0 | 0 | 0 | 0 | 0 | 0 | - | -
CC(=O)N1CCc2cc(C(=O)CN3CCN(c4cccc(Cl)c4)CC3)ccc21 | 0 | 0 | 0 | 0 | 25 | 0 | 0 | 90
CCOC(=O)Cc1csc(NC(=O)c2cccc(OC)c2)n1 | 0 | 0 | 0 | 0 | 0 | 0 | - | -
Cc1ccc2nccc(C(=O)N3CCCC(Nc4ccc(F)cc4)C3)c2c1 (configuration not stated) | - | 0 | 0 | 0 | 17.6 | 0 | 0 | 0
O=C(Cn1c(=O)c2cccn2c2cccnc21)N1CCN(c2ccc(Cl)cc2)CC1 | - | 0 | 0 | 0 | 15 | 0 | 0 | 0
Cc1cccc(-c2nsc(SCC(=O)Nc3nccs3)n2)c1 | 0 | 0 | 0 | 0 | 18.0 | 0 | 0 | 0
SMILES | TLR4-MyD88 BLA | TMEM16A inh | NOD2 RIPK2 PPI | ANO1 activ | HTR2A ag | TLR9-MyD88 block | MOR ag counter | HTR2A ag conf
CCCC(=O)Nc1c(-c2ccccc2)c(=O)c(C)nn1-c1ccc(Cl)cc1 | 0 | 0 | 0 | 0 | 15.3 | 0 | 0 | 0
CCCC1(c2ccccc2)NC(=O)N(CC(=O)Nc2cc(C)on2)C1=O (configuration not stated) | 0 | 0 | 0 | 0 | 0 | 0 | - | -
COc1cccc(OC)c1OCCOCCn1cnc2ccccc2c1=O | 0 | 0 | 0 | 0 | 18 | 0 | 0 | 0
CCCn1c(SCC(=O)Nc2ccc(Cl)cc2)n[nH]c1=O | 0 | 0 | 0 | 0 | 0 | 0 | - | -
Cc1ccc(N(Cc2ccccc2)C(=O)c2ccc(S(=O)(=O)N3CCOCC3)cc2)cc1 | - | 0 | 0 | 0 | 0 | 0 | - | -
Cc1cnc(=O)[nH]c1SCC(=O)Nc1nccs1 | - | 0 | 0 | 0 | 15 | 0 | 0 | 0
CC(=O)c1cccc(NC(=O)Cc2ccc3c(c2)CCCC3)c1 | 0 | 0 | 0 | 0 | 0 | 0 | - | -
Cc1cccc2sc(NNC(=O)C3=COCCO3)nc12 | 0 | 0 | 0 | 0 | 16.8 | 0 | 0 | 0
CN(C)/C=C/C=C1C(=O)CCCC1=O | 0 | 0 | 0 | 0 | 0 | 0 | - | -
Cc1nc2ccccc2cc1OCc1ccc(Cl)cc1 | 0 | 0 | 0 | 0 | 0 | 0 | - | -
COC(=O)CN1C(=O)C(C)=C(c2ccc(C)cc2)S1(=O)=O | 0 | 0 | 0 | 0 | 0 | 0 | - | -
COC(CNC(=O)C1CC(=O)N(CCc2ccccc2)C1)OC (configuration not stated) | 0 | 0 | 0 | 0 | 0 | 0 | - | -
COc1ccccc1Nc1nc(N)nc(CSc2nncn2C)n1 | 0 | 0 | 0 | - | 14.8 | 0 | 0 | 0
O=C(NCc1ccc(F)cc1)C(=O)NCC1OCCN1C(=O)c1ccc(Cl)cc1 (configuration not stated) | 0 | 0 | 0 | 0 | 24 | 0 | 0 | 0
CN(CC(=O)Nc1ccc(F)c(F)c1F)C(=O)CN1C(=O)C2CCCCC2C1=O (configuration not stated) | - | 0 | 0 | 0 | 15 | 0 | 0 | 0
Cc1csc(=O)n1CC(=O)OCC(=O)NNC(=O)c1ccc([N+](=O)[O-])cc1 | - | 0 | 0 | 0 | 15 | 0 | 0 | 0
CC(C)(CO)C(O)C(=O)NCCCO (configuration not stated) | - | 0 | 0 | 0 | 18 | 0 | 0 | 0
O=C1[C@H](Oc2ccccc2)[C@@H](c2ccccc2)N1c1ccncc1 | - | - | 0 | 0 | 18 | 0 | 0 | 0
